This is an account of results in the supplement of paper PMC10338343.

± gives the standard deviation. Whole data set: some 6,200 sequences, median “pre-steady-state target cleavage rate” near 0.29, cut for the highest 2% near 2. Many of the other results were omitted from the sample, so the highest values are more common in it than they were. Some results are limits rather than exact numbers.

The assay deals with MIWI (PIWIL1) piRISC loaded with piRNA #1 (30 nt). In words: pre-steady-state target cleavage rate (min^-1); MIWI and MILI are mouse PIWI proteins and EfPiwi is from a freshwater sponge; tags in brackets are library labels; higher = faster piRNA-guided slicing of the target. To be noted: guide: piRNA #1 5'p-UGAGGUAGUAGGUUGUAUAGUAUCCAGAGG; auxiliary factor: 500 nM mouse GTSF1. The procedure:
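Cleave-'n-Seq: a library of target RNAs (target site embedded in constant flanks, ACAGCATTCCGCGTTAGTGATATCCG... 5' flank; DNA-blocked outside the site) at 0.1 nM was incubated with 1 nM active mouse MILI or MIWI piRISC (synthetic 5'-monophosphorylated piRNA guide) with or without 500 nM mouse GTSF1 at 33 °C for 1 min to 16 h. Uncleaved targets were sequenced and normalised to non-target controls, and the pooled three trials were fitted to a burst-and-steady-state model to give the pre-steady-state cleavage rate (min^-1; k3 is constrained to at most 1e-4). Sequence is the target site only; target names encode pairing extent (gX:gY) and contiguous / 1-mismatch / 2-mismatch / bulge geometry. Fits with R² ≤ 0 are excluded.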
With GGACUGGAUAUUAUACAACCUACUACCUCA, the “pre-steady-state target cleavage rate” value was determined as 1.62 ± 0.11.

As for CCCUCUGGAUACUAUACAACCUACUACCUCA, the “pre-steady-state target cleavage rate” value worked out at 2.25 ± 0.12.

Regarding GGAGACGAUACUAUUCAUCCUACUACCUCA, the “pre-steady-state target cleavage rate” value amounted to 1.09 ± 0.061.

Regarding CCUCUGGUUACUAAACAACCUACUACCUCA, the “pre-steady-state target cleavage rate” value is 2.34 ± 0.16.

For the sequence GCACUCGAUACUAUACAACCUACUACCUCA, the “pre-steady-state target cleavage rate” value came to 1.43 ± 0.059.

Take CCUCGGAUACUAUACAACCUACUACCUCA: the “pre-steady-state target cleavage rate” value was determined as 1.96 ± 0.13.

With GCUCGGGAUACUAUACAACCUACUACCUCA, the “pre-steady-state target cleavage rate” value is 1.5 ± 0.071.

As to GCUGACGAUACUAUACAACCUACUACCUCA, the “pre-steady-state target cleavage rate” value was 1.84 ± 0.1.

On to GGAGUGGAUACUAUACAACCUACUAACCUCA, for which the “pre-steady-state target cleavage rate” value is 0.901 ± 0.053.

GGAGACCAUACUAAACAACCUACUUCCUCA: the “pre-steady-state target cleavage rate” value stood at 0.195 ± 0.024.

Consider GGAGAGGAUACUAUACACCCUACUACCUCA, for which the “pre-steady-state target cleavage rate” value worked out at 1.4 ± 0.068.

In the case of GGUCCGGAUACUAUACAACCUACUACCUCA, the “pre-steady-state target cleavage rate” value worked out at 1.76 ± 0.11.

In the case of GCUCUCGAUACAAUACAACCUACUACCUCA, the “pre-steady-state target cleavage rate” value is 2.07 ± 0.12.

GCUCUGGAUACUAUACAACCUACUACUCUCA: the “pre-steady-state target cleavage rate” value came out at 2.07 ± 0.12.

GGUCGGGAUACUAUACAACCUACUACCUCA: the “pre-steady-state target cleavage rate” value was found to be 1.66 ± 0.11.

Take CCUCUGGUUACUAUACAACCUACUAGCUCA: the “pre-steady-state target cleavage rate” value was 0.705 ± 0.055.

On to GCUCUGGAUACUAUUCAACCUACUACCUCA, for which the “pre-steady-state target cleavage rate” value is 1.87 ± 0.11.

For CCGCUGGAUACUAUACAACCUACUACCUCA, the “pre-steady-state target cleavage rate” value came out at 1.88 ± 0.094.

On to CCUUCUGGAUACUAUACAACCUACUACCUCA, for which the “pre-steady-state target cleavage rate” value is 2.22 ± 0.12.

Regarding GGAGAGGAUACUAUGCAACCUACUACCUCA, the “pre-steady-state target cleavage rate” value is 1.62 ± 0.095.

For GGAGUGGAUACUAUACUACCUACUACCUGA, the “pre-steady-state target cleavage rate” value was 0.329 ± 0.052.

Turning to GCUCAGGAAACUAUACAACCUACUACCUCA, the “pre-steady-state target cleavage rate” value came out at 1.78 ± 0.1.

GCUCUGGAAACUAUUCAACCUACUACCUCA: the “pre-steady-state target cleavage rate” value was 1.68 ± 0.12.

Turning to GGUCUGGAUACGAUACAACCUACUACCUCA, the “pre-steady-state target cleavage rate” value came out at 1.79 ± 0.11.

Regarding GGUCUGGAUACAUACAACCUACUACCUCA, the “pre-steady-state target cleavage rate” value is 1.44 ± 0.11.

As for GCUCUGCAUACAAUACAACCUACUACCUCA, the “pre-steady-state target cleavage rate” value is 1.82 ± 0.13.

For the sequence GGUCUGGAUACUAUUCAACCUACAACCUCA, the “pre-steady-state target cleavage rate” value came to 0.28 ± 0.033.

Turning to GGACUGGAUACUAUACAACCUACUACCUCCA, the “pre-steady-state target cleavage rate” value stood at 2.19 ± 0.17.

In the case of GGAGACCAUACUAUUCAACCUACUACCUGA, the “pre-steady-state target cleavage rate” value is 0.64 ± 0.075.

Turning to GGACUGGAUACUAUACAACCUACCUACCUCA, the “pre-steady-state target cleavage rate” value worked out at 1.06 ± 0.094.

On to GGACUGGAUACUAUACAACCUACGUACCUCA, for which the “pre-steady-state target cleavage rate” value stood at 0.656 ± 0.089.

GGAGUGGAUACUAUAGAACCUACUACCUCA: the “pre-steady-state target cleavage rate” value turned out to be 1.34 ± 0.076.

Regarding GGACUGGAUACUUAUCAACCUACUACCUCA, the “pre-steady-state target cleavage rate” value came out at 0.719 ± 0.1.

On to CCUCUGAGAUACUAUACAACCUACUACCUCA, for which the “pre-steady-state target cleavage rate” value turned out to be 0.572 ± 0.056.

As to GCUCUGGAUACUAUACAACCUACUAACCUCA, the “pre-steady-state target cleavage rate” value is 1.71 ± 0.11.

With “CCUCUGGAUACUAUACAACCUACUACCUCC [g2:g30:cont:t1C]”, the “pre-steady-state target cleavage rate” value was determined as 2.18 ± 0.14.

For the sequence GCUCUGGAUACUAUACCAACCUACUACCUCA, the “pre-steady-state target cleavage rate” value was 0.392 ± 0.075.

For the sequence GGUCUCGAUACUUUACAACCUACUACCUCA, the “pre-steady-state target cleavage rate” value stood at 1.54 ± 0.093.

As to GGAGUGGUUACUAUAGAACCUACUACCUCA, the “pre-steady-state target cleavage rate” value stood at 1.24 ± 0.08.

Take GCUCUGGAUAGUAUACUACCUACUACCUCA: the “pre-steady-state target cleavage rate” value was found to be 0.858 ± 0.049.

GGAGUUGAUACUAUACAACCUACUACCUCA: the “pre-steady-state target cleavage rate” value amounted to 1.97 ± 0.13.

Take CCUCUGGAUACUAUACAACCUACUACUUCA: the “pre-steady-state target cleavage rate” value was 2.32 ± 0.16.

For the sequence CCUCUGGAUACUAUAGAACCUACUACCACA, the “pre-steady-state target cleavage rate” value was 0.372 ± 0.042.

For the sequence CCUCUGGAUACUAUACAACCUACUUACCUCA, the “pre-steady-state target cleavage rate” value turned out to be 2.2 ± 0.14.

As for CGCUCUGGAUACUAUACAACCUACUACCUCA, the “pre-steady-state target cleavage rate” value amounted to 2.27 ± 0.14.

For CCUGUGGAUACUAUACAACCUACUACCUCA, the “pre-steady-state target cleavage rate” value was 1.86 ± 0.11.

As for CCUCUGGAUAAUAUACAACCUACUACCUCA, the “pre-steady-state target cleavage rate” value was 2.06 ± 0.12.

Consider CCUCUGGAUACUAUACAACCUCACUACCUCA, for which the “pre-steady-state target cleavage rate” value was 0.0086 ± 0.0033.

Take GGAGACCUAUCUUUUCAACCUACUACCUCA: the “pre-steady-state target cleavage rate” value was determined as 0.0982 ± 0.032.

Consider GGACUGGAUACUAUACCACCUACUACCUCA, for which the “pre-steady-state target cleavage rate” value worked out at 1.17 ± 0.082.

Take CAUCUGGAUACUAUACAACCUACUACCUCA: the “pre-steady-state target cleavage rate” value amounted to 1.37 ± 0.066.

Turning to GGAGACCUAUGAUAUGUACCUACUAACUCA, the “pre-steady-state target cleavage rate” value was under 0.0001.

Regarding GGAGAGGAUACUAUUCAACCUACUACCUCA, the “pre-steady-state target cleavage rate” value is 1.23 ± 0.062.

GGAGACCAUUCUAUACAACCUACUACCACA: the “pre-steady-state target cleavage rate” value was 1.16 ± 0.1.

Regarding GGAGACGAUACUAUACAACCUAGAUCCUCA, the “pre-steady-state target cleavage rate” value came to 0.113 ± 0.015.

Take GGACUGGAUACUAUACAACCUCCUACCUCA: the “pre-steady-state target cleavage rate” value came to 0.801 ± 0.052.

CCUCUGGAUAUAUACAACCUACUACCUCA: the “pre-steady-state target cleavage rate” value was determined as 1.9 ± 0.12.

For CCUCAGGAUACUAAACAACCUACUACCUCA, the “pre-steady-state target cleavage rate” value is 2.07 ± 0.12.

For GCUCUGGAUACUAUACAACCAACUACCACA, the “pre-steady-state target cleavage rate” value was 0.153 ± 0.018.

GGAGACCUUACUAUACAACCUACUACCUGA: the “pre-steady-state target cleavage rate” value was 0.777 ± 0.077.

For the sequence GGAGACCUAACUUACAACCUACUACCUCA, the “pre-steady-state target cleavage rate” value stood at 0.00932 ± 0.008.

In the case of CCUCAGGAUACUAUACAUCCUACUACCUCA, the “pre-steady-state target cleavage rate” value was 2.03 ± 0.12.

For the sequence GGACUGGAUACUAUCCAACCUACUACCUCA, the “pre-steady-state target cleavage rate” value amounted to 1.76 ± 0.11.

On to GCUCACGAUACUAUACAACCUACUACCUCA, for which the “pre-steady-state target cleavage rate” value stood at 1.83 ± 0.092.

Take GCUCUCGAUAGUAUACAACCUACUACCUCA: the “pre-steady-state target cleavage rate” value was found to be 1.95 ± 0.13.

Turning to GGAGACCUAUGAUAUGUUGCUCACUACCUCA, the “pre-steady-state target cleavage rate” value was 0.00246 ± 0.0017.

Regarding GCCCUGGAUACUAUACAACCUACUACCUCA, the “pre-steady-state target cleavage rate” value worked out at 2.17 ± 0.12.

Turning to GCUCUGGAUAUAUACAACCUACUACCUCA, the “pre-steady-state target cleavage rate” value was 1.62 ± 0.086.

For CCUCUGGUUACUAUUCAACCUACUACCUCA, the “pre-steady-state target cleavage rate” value is 2.15 ± 0.14.

Turning to GGAGUGGAUACUAAUACAACCUACUACCUCA, the “pre-steady-state target cleavage rate” value is 1.4 ± 0.1.

As for GGAGAGGAUUCUAUACAACCUACUACCACA, the “pre-steady-state target cleavage rate” value was 0.665 ± 0.047.

For GGAGUGGAUACUAUACAACCUACUCACCUCA, the “pre-steady-state target cleavage rate” value amounted to 0.793 ± 0.088.

With CCUGUGGUUACUAUACAACCUACUACCUCA, the “pre-steady-state target cleavage rate” value was 1.17 ± 0.058.

As for “GCUCUGGAUACUAUACAACCUACUACCUCA [g2:g29:cont:t1A]”, the “pre-steady-state target cleavage rate” value was 1.89 ± 0.1.
